RBX1-CUL1 inh: inhibitors of human ROC1-CUL1 ubiquitin ligase activity; E3 ubiquitin-protein ligase RBX1 (Homo sapiens) + Cullin-1 (Homo sapiens), P62877+Q13616; in vitro K48 di-Ub FRET, acceptor:donor ratio, 45 min; inhibition, % at 10 µM; 140,000 compounds, 0.6% hits; in the data active = inhibition above about 25%
* = called active by the depositor. Many of the other results were omitted from the sample, so hits are more common in it than they were.

SMILES	RBX1-CUL1 inh
CNC(=O)CSc1nc(-c2ccccc2)cs1	-5
CC(C)CCCC(C)C1CCC2C3CC([N+](=O)[O-])=C4C[C@@H](Cl)CCC4(C)C3CCC12C (some centres undefined)	-3
CN=C1CC=CC=C(C(=O)/C=C/c2c(Cl)cccc2Cl)C1=O	23
O=C(CSc1nc(-c2ccccc2)c(-c2ccccc2)[nH]1)c1ccc(O)c(O)c1O	101*
CCCCN(CCCC)c1nc(Nc2ccc(OC(F)(F)Cl)cc2)nc(N2CCOCC2)n1	-1
COc1cccc(-c2cccc(N3CCC(NCC4CCC(=O)N4)CC3)c2)c1 (centres undefined)	-3
O=C1NN(c2ccc(F)cc2)C(=O)/C1=C/c1ccccc1O	2
O=C(c1cc(CN2CCC(Cc3ccccc3)CC2)on1)N1CCc2[nH]ncc2C1	12
CC(=O)Oc1cccc(/C=C2/C(=O)NN(c3ccc(F)cc3)C2=O)c1	20
Cc1ccc(/C=N/NC(=O)c2ccc(=O)n(C)c2)cc1	1
CCS(=O)(=O)N1CCC(C(=O)Nc2cc(Cl)cc(Cl)c2)CC1	-2
Cc1cccc(N2C(=O)/C(=C/c3cc(C)n(-c4sc5c(c4C(=O)Nc4ccccc4)CCCC5)c3C)C(=O)NC2=S)c1	4
COc1ccc(C)cc1S(=O)(=O)N1CCCC(CO)(Cc2ccccc2)C1 (centres undefined)	-5
COc1ccccc1NCC(=O)N/N=C/c1ccc[nH]1	3
Cc1nc(NC(=O)NCc2scnc2-c2ccccc2)nn1C(C)C	13
COc1ccc(-c2nnc3n2N=C(C)C(C(=O)c2ccccc2)S3)cc1 (centres undefined)	-9
O=C(O)C1CCN(c2ccnc3cc(Cl)ccc23)CC1	4
Cc1ccc(NC(=O)CN2C(=O)S/C(=C\c3ccc(N4CCCC4)c(F)c3)C2=O)c(C)c1	-6
Cc1nnc(-c2ccccc2-c2cccc(-c3ccn(CCO)n3)c2)s1	-5
CCOc1ccc(C(=O)N2CCN(c3ccccc3C)CC2)cc1OCC	-4
CCCCN1C(=O)C(=Cc2ccc(OCC)c(OC)c2)C(=O)N(CCCC)C1=S	1
Cc1ccc(-c2csc(SC3C(=O)N(c4ccccc4)N=C3c3ccccc3)n2)cc1 (centres undefined)	83*
CC1=NN(c2nc(-c3ccc(Br)cc3)cs2)C(=O)C1N=Nc1ccc(Oc2ccccc2)cc1 (centres undefined)	1
CC(=O)N(c1ccccc1)N1C(=O)CSC1=S	12
O=C1C=CC(=O)c2c1c(-c1ccccc1)nn2-c1ccccc1	92*
SMILES	RBX1-CUL1 inh
CC(=O)N1CCN(c2ncccc2CNC(=O)NCCc2ccccc2)CC1	-3
O=S(=O)(Cc1cccc(Cl)c1)NC1CCCCC1	-6
CCCCN1C(=O)C(=Cc2cccs2)C(=O)N(CCCC)C1=S	4
O=C(O)c1ccc(-c2ccc(CC3=NC(=O)N(Cc4ccccc4F)C3=O)o2)cc1Cl	3
CCSc1nnc(NC(=O)OC)s1	-6
CCOC(=O)C1=C(C)N=c2s/c(=C/c3ccc(I)cc3)c(=O)n2C1c1ccc2c(c1)OCO2 (centres undefined)	-8
COc1cc(N2CCCC2)c(OC)cc1C=C1C(=O)c2ccccc2C1=O	48*
CCCNS(=O)(=O)c1cccc2c(N)cccc12	58*
CCOc1ccc2nc(N)sc2c1	-3
Cc1ccsc1C(=O)Nc1cccc(Br)c1	1
CCOC(=O)c1nn(-c2ccccc2C(=O)O)c(=O)c2c(N)sc(Br)c12	33*
O=C1N=c2ccccc2=C1c1sc(Nc2ccc(O)cc2)nc1O	32*
COc1cc(C)c(CC2=NC(=S)N(c3ccc(Cl)cc3)C2=O)cc1C(C)C	8
C=CCOc1ccc(Br)cc1/C=C/c1[nH]c(=O)[nH]c(=O)c1[N+](=O)[O-]	42*
CSC1=N/C(=C\c2cc(Br)ccc2OCC(=O)O)C(=O)S1	50*
Cc1cc(C(=O)N2CCCC(CCC(=O)N(C)CCc3ccccn3)C2)n(C)n1 (centres undefined)	0
Cc1nc(N2CCCC(C(=O)NCc3cccc(Cl)c3)C2)nc2cc(S(C)(=O)=O)ccc12 (centres undefined)	3
COC(=O)c1ccc(N2NC(=O)/C(=C/c3ccc(C)cc3)C2=O)cc1	27*
COc1cc(C(=O)NC(C)c2ccccc2)ccc1OC1CCN(C(C)=O)CC1 (centres undefined)	-2
COc1cccc(/C=C2\N=C(SC)SC2=O)c1OCc1ccccc1	-3
